These results are taken from the supplement of paper PMC12636033.

± gives the standard deviation of the averaged measurements. In all, about 33,000 sequences were measured (“E-score (rank enrichment, -0.5 to 0.5)”: median about -0.0043, highest 2% from about 0.24 on). Only a selection was taken, and the highest values are over-represented in it overall.

The test system of this experiment is 2Sp-muMax20 (muMax20 with two 2,6-bis(methyl)pyridine Cys staples). The experiment is described as follows: PBM 8-mer E-score (E-score (rank enrichment, -0.5 to 0.5)); higher = stronger preferential binding. The protocol:
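Protein binding microarray (universal PBM chip covering all 10-mers in fixed probe flanks) with chemically synthesized human Max(13-93) bHLH-LZ analogs (not full-length Max) bearing noncanonical residues (hArg, Tha, Aib, Nle at 65) and aromatic Cys staples. Read-out per 8-mer (and its reverse complement): E-score (rank-based enrichment, -0.5 to 0.5) and Z-score of median probe intensity.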
Regarding TCGGTTAA, the “PBM 8-mer E-score” value is -0.144 ± 0.038. Then GTTCTCTA, with -0.185 ± 0.098.

For GCCCCTCC, the “PBM 8-mer E-score” value stood at 0.237 ± 0.036. With AGGGCTCA, the “PBM 8-mer E-score” value came out at -0.0979 ± 0.031.

With ACAACACG, the “PBM 8-mer E-score” value was 0.185 ± 0.037. The result for CTGTATCA reads -0.0346 ± 0.018; that for GTGGTAAA, -0.0637 ± 0.0084; that for CACATGTC, 0.0937 ± 0.018.

In the case of CCTATAAA, the “PBM 8-mer E-score” value was -0.143 ± 0.042.

On to TCCCGCCA, for which the “PBM 8-mer E-score” value is -0.0738 ± 0.002. On to CGCGCGTA, for which the “PBM 8-mer E-score” value is 0.176 ± 0.021. Then AATCACAT, with 0.27 ± 0.019; and AGTATAAA, with 0.186 ± 0.048; and TGCTTACA, with 0.114 ± 0.016. Then AGACAGGG, with -0.0986 ± 0.041; and ACGATGGA, with -0.164 ± 0.01. For CTCTTCCA, the “PBM 8-mer E-score” value was found to be -0.0254 ± 0.029. On to CCCACGCG, for which the “PBM 8-mer E-score” value was 0.231 ± 0.014.

Turning to GCCAAACC, the “PBM 8-mer E-score” value came to -0.0278 ± 0.14.

Take AAACGTGG: the “PBM 8-mer E-score” value turned out to be 0.0452 ± 0.042. For the sequence CAGCTTGG, the “PBM 8-mer E-score” value came to -0.0934 ± 0.012. For ATCCCCAG, the “PBM 8-mer E-score” value came out at 0.0388 ± 0.058. On to CCACTGAA, for which the “PBM 8-mer E-score” value was -0.0273 ± 0.065. For the sequence CCAGAGCC, the “PBM 8-mer E-score” value turned out to be 0.0426 ± 0.067.

In the case of TACATACA, the “PBM 8-mer E-score” value came out at 0.211 ± 0.075. ATTAACGA: the “PBM 8-mer E-score” value worked out at 0.0547 ± 0.19. Take AGCCTTTG: the “PBM 8-mer E-score” value amounted to -0.0519 ± 0.04. Turning to CCTCCCCA, the “PBM 8-mer E-score” value came out at 0.31 ± 0.028. With AATAACAA, the “PBM 8-mer E-score” value was determined as 0.259 ± 0.041. Regarding ATATATGG, the “PBM 8-mer E-score” value is 0.285 ± 0.018. TCGCCCCA: the “PBM 8-mer E-score” value came to 0.246 ± 0.013. With GTGTATAA, the “PBM 8-mer E-score” value stood at 0.103 ± 0.024. The result for AACAAAAA reads -0.0104 ± 0.045.

As for ACTGCCAA, the “PBM 8-mer E-score” value was determined as 0.0746 ± 0.053. Regarding CCATATAA, the “PBM 8-mer E-score” value is 0.0911 ± 0.065. For the sequence GCACTCAA, the “PBM 8-mer E-score” value was found to be -0.0947 ± 0.092. On to CCGAAGCA, for which the “PBM 8-mer E-score” value is 0.0942 ± 0.036.

With TCACCCAA, the “PBM 8-mer E-score” value stood at 0.143 ± 0.0019. For TAGCGGCA, the “PBM 8-mer E-score” value was -0.00468 ± 0.025. Take CCACATGA: the “PBM 8-mer E-score” value came out at 0.241 ± 0.053.

Consider ATCTGACA, for which the “PBM 8-mer E-score” value was determined as -0.0699 ± 0.061.

As to CCTTTTCA, the “PBM 8-mer E-score” value is 0.29 ± 0.03. On to AAAATGCT, for which the “PBM 8-mer E-score” value was 0.263 ± 0.0092.

Turning to CACATATA, the “PBM 8-mer E-score” value was found to be 0.328 ± 0.021.

On to TGCTGCAA, for which the “PBM 8-mer E-score” value was 0.0638 ± 0.096.

Consider CTTCTTTC, for which the “PBM 8-mer E-score” value came to -0.118 ± 0.046. Turning to ATTACATA, the “PBM 8-mer E-score” value was determined as 0.0685 ± 0.037.

Regarding AGGTGGAG, the “PBM 8-mer E-score” value is -0.0381 ± 0.055.

Consider GATCGGTA, for which the “PBM 8-mer E-score” value was 0.0193 ± 0.038. Regarding AACATAAG, the “PBM 8-mer E-score” value amounted to 0.0487 ± 0.042. With AGTCGGGC, the “PBM 8-mer E-score” value is -0.144 ± 0.022.

For AGAATTTA, the “PBM 8-mer E-score” value is 0.284 ± 0.096. As to GCTCCGAC, the “PBM 8-mer E-score” value was -0.215 ± 0.035. Regarding AAAGATAA, the “PBM 8-mer E-score” value was determined as 0.218 ± 0.028.

With CGCGTGCC, the “PBM 8-mer E-score” value was 0.0851 ± 0.061. For the sequence AGCGTGCG, the “PBM 8-mer E-score” value was 0.178 ± 0.02.

For the sequence CCGGGAAA, the “PBM 8-mer E-score” value is -0.0853 ± 0.032.

In the case of GCTGATTA, the “PBM 8-mer E-score” value stood at 0.273 ± 0.011. For ACAATTAT, the “PBM 8-mer E-score” value is 0.139 ± 0.091. Turning to CACTAGTA, the “PBM 8-mer E-score” value was 0.107 ± 0.1. As for AGGATCAA, the “PBM 8-mer E-score” value worked out at -0.0715 ± 0.043.

In the case of CCTTCACG, the “PBM 8-mer E-score” value was determined as -0.0558 ± 0.019. Consider CGAGTAAG, for which the “PBM 8-mer E-score” value was 0.0344 ± 0.035. With GATATATA, the “PBM 8-mer E-score” value turned out to be 0.204 ± 0.027.

For the sequence ATAATCAC, the “PBM 8-mer E-score” value is 0.0279 ± 0.026. Then CTACATTC, with 0.0778 ± 0.03; and CCCGTCCA, with -0.241 ± 0.017. As to GTGTGGCA, the “PBM 8-mer E-score” value amounted to 0.0191 ± 0.059. In the case of AACCACGA, the “PBM 8-mer E-score” value was determined as 0.118 ± 0.035. On to GTGTCATA, for which the “PBM 8-mer E-score” value was found to be 0.248 ± 0.042. As to AACCCGCC, the “PBM 8-mer E-score” value came to 0.128 ± 0.019.

On to CAGCCCCA, for which the “PBM 8-mer E-score” value came out at 0.196 ± 0.033. The result for AATACGTA reads 0.206 ± 0.064. For AAAATGCA, the “PBM 8-mer E-score” value was 0.145 ± 0.012.

For AGCGCCAC, the “PBM 8-mer E-score” value was -0.0643 ± 0.017.

In the case of TAACCTCA, the “PBM 8-mer E-score” value is -0.00886 ± 0.051. The result for CATGTACG reads 0.2899 ± 0.0015; that for CGCACGCG, 0.178 ± 0.032. GAGCCGAA: the “PBM 8-mer E-score” value was -0.123 ± 0.12. For the sequence CTCCCCAA, the “PBM 8-mer E-score” value came out at 0.309 ± 0.0081. For ACATATAC, the “PBM 8-mer E-score” value was 0.158 ± 0.072.

Turning to ACATACAT, the “PBM 8-mer E-score” value stood at 0.252 ± 0.054. Turning to AAGATCTA, the “PBM 8-mer E-score” value was -0.063 ± 0.13. Then ATCTAGTC, with -0.00402 ± 0.0038; and AATCAGCG, with -0.0281 ± 0.1.

On to CCAGCAGA, for which the “PBM 8-mer E-score” value was -0.0671 ± 0.018.
